Assay outcomes (PubChem)
CHX counter = Cycloheximide Counterscreen for Small Molecule Inhibitors of Shiga Toxin; 300,000 tested, 12% active; max response, %; AID 2314, 2010; cell reporter, cycloheximide protein synthesis inhibition counterscreen; in the data active = max response mostly above about 13%, no sharp cut-off; inactive = mostly below about 14%; note: read at 38.3 µM for the half of the compounds with a filed dose; 0% is about no effect
FBPA Giardia inh = qHTS Assay for Inhibitors of Fructose-1,6-bisphosphate Aldolase from Giardia Lamblia | A8B2U2 | purified Giardia FBPA | Potency, µM (series often up to 59.6 µM), for the others: at the highest dose activity, negative = inhibition, most hits filed as inhibitors | 290,000 tested, 0.71% active; note: potency is the fitted concentration of half-maximal effect; % is set by controls: 0 for no effect and ±100 for the full control effect; nearly all actives have a fitted effect of over 55% in size
Target sequence (A8B2U2 whole entry, looked up): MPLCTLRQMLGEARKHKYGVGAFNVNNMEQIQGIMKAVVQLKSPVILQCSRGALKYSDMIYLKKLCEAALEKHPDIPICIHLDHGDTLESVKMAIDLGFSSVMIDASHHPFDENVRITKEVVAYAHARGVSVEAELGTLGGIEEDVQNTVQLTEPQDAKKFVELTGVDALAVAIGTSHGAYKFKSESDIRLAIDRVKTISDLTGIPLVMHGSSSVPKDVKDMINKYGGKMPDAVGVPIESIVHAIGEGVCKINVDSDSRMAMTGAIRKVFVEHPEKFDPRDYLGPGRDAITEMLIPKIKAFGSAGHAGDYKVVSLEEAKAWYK
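40 nM FBPA preincubated 10 min at RT with compound (up to 57.5 uM final), then substrate plus GAPDH/TPI/NAD/arsenate coupling and diaphorase/resazurin added. Fluorescence read after 20 min at RT, 525/598 nm.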
Shiga toxin inh = A qHTS for Small Molecule Inhibitors of Shiga Toxin | Vero cells, Shiga toxin protein synthesis inhibition reporter | inhibition, % at 38.7 µM | 290,000 tested, 9.2% active | AID 2315, 2010; in the data active = inhibition mostly above about 28%, no sharp cut-off; inactive = mostly below about 43%; note: 0% is about no effect
LmPK inh = qHTS Assay for Inhibitors of Leishmania Mexicana Pyruvate Kinase (LmPK). Q27686. purified LmPK, Kinase-Glo ATP luminescence, 1 h. Potency, µM (titrated, usually from 57.5 µM), for the others: at the top dose activity change, negative = inhibition, most hits filed as inhibitors. 290,000 tested, 0.37% active; note: potency is the fitted concentration of half-maximal effect; % is set by controls: 0 for no effect and ±100 for the full control effect
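0.1 nM LmPK, 0.5 mM PEP, 0.1 mM ADP; 50 mM imidazole pH 7.2, 7 mM MgCl2, 50 mM KCl; 1 h RT. Kinase-Glo luminescence readout, normalized to no-enzyme (full inhibition) and uninhibited wells.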
TbPYK inhibitor = qHTS of Trypanosoma Brucei Inhibitors; Potency, µM (highest dose often 76.8 µM), for the others: top-dose activity, negative = inhibition, usual class: inhibitors; TbPYK enzyme, Kinase-Glo Plus ATP luminescence, 45 min; AID 624173, 2012; 410,000 tested, 0.12% active; note: potency is the fitted concentration of half-maximal effect; % is set by controls: 0 for no effect and ±100 for the full control effect; nearly all actives have a fitted effect of over 50% in size
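Assay buffer: 50 mM TEA pH 7.2, 100 mM KCl, 10 mM MgCl2, 0.05% BSA, 0.01% Tween-20. Pyruvate kinase from T. brucei plus substrate met compound, then ADP (130 uM final). Luminescence was read post 45 min RT.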
RE007 growth inh = qHTS Assay for Inhibitors of the HIV-1 protein Vpr; Potency, µM (doses to about 92.2 µM), for the others: at the highest dose activity change, negative = less growth, hits mostly inhibitors; 360,000 tested, 0.21% active; S. pombe RE007 Vpr strain, BacTiter-Glo ATP luminescence, 24 h; AID 651644, 2012; active = well fitted falling curve with a large enough effect; inconclusive = small, poorly fitted or top-dose-only effect; inactive = no such curve, though single readings can be large or run the other way; note: potency is the fitted concentration of half-maximal effect; % is set by controls: 0 for no effect and ±100 for the full control effect; nearly all actives have a fitted effect of over 50% in size
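Fission yeast RE007 carrying one integrated HIV-1 vpr copy, seeded at OD 0.01 in PMG+AL medium with 23 nL pinned compound. Grown 24 h at 30 degrees; viability read by BacTiter-Glo luminescence after 5 min.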
* = called active by the depositor; ? = inconclusive; . = not tested or not shown; + = active, no number; ! = not confirmed by another sample; [ ] = another dose, or the depositor's remark. Only a selection was taken, and hits are over-represented in it overall. Unless noted, calls come from the whole dose curve; as a rule, active = well fitted curve in the direction sought with a large enough effect; inconclusive = small, poorly fitted or top-dose-only effect, or another doubt; inactive = no such curve, though single readings can be large; an effect the other way counts as inactive or inconclusive.

SMILES	CHX counter	FBPA Giardia inh	Shiga toxin inh	LmPK inh	TbPYK inhibitor	RE007 growth inh
COc1cccc(NC(=O)c2ccc(NC(C)=O)cc2)c1	33.4*	-5.7%	20.5	-16.4%	5.6%	14.2%
CCOC(=O)C1(CCOc2ccccc2)CCN(Cc2cccc3nonc23)CC1	5.6	-6.1%	14.0	1.2%	5.0%	-0.7%
Cc1sc(NC(=O)CSC2=NCCS2)nc1-c1ccccc1	-2.9	0.4%	-11.2	-1.6%	-1.5%	-7.9%
CCC(C)n1c(-c2cccc(S(=O)(=O)N3CCOCC3)c2)n[nH]c1=S (stereo not given)	.	.	.	.	7.08µM*	-3.2%
Cc1c(Cl)cccc1N1C(=O)CC(NNC(=O)c2cccs2)C1=O (stereo not given)	20.2*	-0.7%	18.4	0.1%	1.0%	-11.1%
COc1ccccc1-c1noc(-c2ccccc2C(=O)Nc2ccccc2)n1	-5.0	1.1%	-6.8	11.7%	3.2%	-2.3%
O=C(NC12CC3CC(CC(C3)C1)C2)c1ccc([N+](=O)[O-])cc1	1.8	-5.8%	1.9	-5.7%	3.0%	3.8%
Cn1ccc2c(-c3ccc(C(=O)O)cc3)cc3c(c21)C1CCC3C1 (stereo not given)	.	.	.	.	2.2%	44.7µM*
O=C(O)C/C(=C\c1cc2c(cc1Br)OCO2)c1nc2ccccc2s1	20.4	13.2%	-11.9	-2.5%	0.0%	13.6%
CC(/C=N/N1CCN(c2ccccn2)CC1)=C\c1ccccc1	22.8*	4.9%	46.7*	-2.9%	4.2%	-9.6%
CC(=O)c1cccc(NC(=S)Nc2ccc(F)cc2)c1	13.0*	-9.7%	18.9	2.2%	1.3%	7.3%
O=C(NCCC1CC1(Cl)Cl)Nc1ccccc1 (stereo not given)	18.6	2.4%	53.5*	5.1%	3.5%	-13.3%
O=C(NC1CCCC1)c1ccc2c(c1)N(Cc1ccccc1F)C(=O)c1ccccc1S2	.	.	.	.	1.2%	.
CSc1ncc(Cl)c(C(=O)N(Cc2ccc(C)cc2)C2CCS(=O)(=O)C2)n1 (stereo not given)	.	.	.	.	-3.0%	.
CCc1ccc2[nH]c3nc(C)cc(C)c3c(=O)c2c1	20.5*	-8.4%	-3.7	-0.6%	-4.3%	1.5%
COc1ccc(CCNC(=O)C2CC(c3ccc([N+](=O)[O-])cc3)=NO2)cc1 (stereo not given)	33.4*	0.4%	43.4*	-2.2%	4.6%	13.4%
COc1cccc2c1C(=O)c1c(O)c3c(c(O)c1C2=O)C[C@@](O)(C(C)=O)C[C@@H]3O[C@H]1C[C@H](N)[C@H](O)[C@H](C)O1	5.1	?	42.4*!	-20.1%	0.0%	-5.0%[18.4 µM]
COc1cc(/C=N/NC(=O)c2cccc([N+](=O)[O-])c2)ccc1OCc1ccc(C)cc1	21.7*	1.1%	62.0*	-1.2%	4.1%	-1.1%
COc1cccc(CNC(=O)c2cnc(N3CCCC3)nc2C)c1	.	.	.	.	0.2%	.
CN(C)S(=O)(=O)c1cccc(NC(=S)NC2CCCCC2)c1	-0.9	-7.4%	-11.1	6.3%	-2.7%	6.5%
Cc1cc(C)c2nc3nc(C)c(C)cc3c(N)c2c1	20.2	-8.1%	69.7*	-0.3%	0.0%	?
COC(=O)c1ccc(COc2ccccc2/C=N/Nc2cccc(C(=O)O)c2)cc1	55.3*	-4.0%	80.0*	4.0%	-2.4%	-9.2%
CC(C)CO/N=C1/[C@H]2O[C@@H]2[C@@H](O)[C@H]2[C@H]1CCn1c(=O)n(C)c(=O)n12	.	6.0%[12.9 µM]	.	.	.	.
CCn1c(C(=O)Nc2ccc(C)cc2C)cc2sc(Cl)cc21	.	.	.	.	-17.9%	.
CN(C)c1ccc(/C=C/c2ccc3c4ccccc4ccc3[n+]2-c2ccccc2)cc1	-2.6	-10.5%	-18.2	1.0%	?	28.2µM*
SMILES	CHX counter	FBPA Giardia inh	Shiga toxin inh	LmPK inh	TbPYK inhibitor	RE007 growth inh
COC(=O)[C@@]1(Cc2ccc(F)cc2)[C@H]2c3cc(C(=O)N4CCCC4)n(CCc4ccc(OC)c(Br)c4)c3C[C@H]2CN1C(=O)c1ccccc1	.	-8.4%	.	.	1.6%	1.9%
Cc1ccccc1-c1noc(-c2ccccc2C(=O)O)n1	15.2*	14.0%	39.1	0.8%	-4.7%	-5.7%
CC(C)(C)N1C(=O)c2ccc(C(=O)Nc3nccs3)cc2C1=O	31.4*	6.9%	56.7*	3.2%	-4.4%	-5.1%
COc1ccc(N(Cc2cccs2)C(=O)COc2cccc(C)c2C)cc1	.	.	.	.	-2.8%	.
COc1cc(/C=C/C(=O)NC(=O)c2ccccc2O)ccc1OC(C)=O	32.7*	3.9%	69.9*	-1.7%	4.0%	-26.1%
COC(=O)N1C(=O)[C@@](Cc2ccccc2)(c2ccccc2)N1C(=O)OC	11.9*	-3.2%	9.5	-4.1%	-17.3%	-1.7%
CC(C)COC(=O)N1CCCCC1c1cc(C(=O)NCc2cccnc2)no1 (stereo not given)	.	.	.	.	-8.7%	0.7%
COC(=O)CNC(=O)C1(CC(C)C)C=CCN1C(=O)c1ccccc1 (stereo not given)	.	2.2%	.	.	.	.
CC(=O)c1cccc(NC(=O)CCCSc2ccccc2)c1	8.5	12.8%	19.6*	1.4%	2.1%	-0.1%
CCOc1ccc2nc(NC(=O)c3ccco3)sc2c1	39.4*	10.6%	37.8	?	-31.0%	?
Cc1ccc(N2CC3=C(C2=O)C(c2ccc(Br)cc2)NC(=O)N3C)cc1 (stereo not given)	.	.	.	.	-2.8%	.
O=C(Nc1ccc(O)c(-c2nc3ccccc3s2)c1)C1=COCCO1	-1.5	-0.8%	1.0	3.4%	-0.3%	-4.6%
COc1ccc(C(=O)N/N=C(\C)c2cccc(NC(=O)c3ccc(F)cc3)c2)c(OC)c1	25.9*	.	15.5	-5.8%	-4.7%	0.5%
CS(=O)(=O)c1cccc(C(=O)OCC(=O)c2ccc3c(c2)OCCO3)c1	.	.	.	.	5.5%	-17.8%
CC(C)c1ccc(NC(=O)C2CCCN(S(=O)(=O)c3ccc(Br)s3)C2)cc1 (stereo not given)	.	.	.	.	-4.6%	.
N/C(=N\OC(=O)Cc1ccccc1)c1ccccn1	27.8*	0.4%	37.1	-9.8%	-29.5%	-7.4%
COc1ccc(C2/C(=C(/O)c3ccccc3)C(=O)C(=O)N2C)cc1OC (stereo not given)	14.1*	-3.7%	26.7*	-0.6%	5.2%	6.3%
c1ccc(SCc2nc(-c3ccncc3)n[nH]2)nc1	16.4	-3.8%	45.6*	7.8%	6.4%	2.6%
CC(C)C[C@H](NC(=O)CNC(=O)[C@@H]1CCCN1C(=O)[C@H](CCCNC(=N)N)NC(=O)[C@H](CC(=O)O)NC(=O)[C@@H](NC(=O)[C@H](CC(N)=O)NC(=O)[C@@H](NC(=O)[C@H](CC(=O)O)NC(=O)CNC(=O)[C@@H](NC(=O)[C@@H](NC(=O)[C@H](C)NC(=O)[C@@H](N)CCC(N)=O)[C@@H](C)O)C(C)C)C(C)C)[C@@H](C)O)C(=O)N[C@@H](CC(C)C)C(=O)N[C@@H](CC(=O)O)C(=O)N[C@@H](CC(C)C)C(=O)N[C@@H](CCCCN)C(=O)O	-2.5	0.4%	8.5	.	.	.
C/C(=N\OCc1ccc(C#N)cc1)c1ccccc1	42.5*	-2.4%	70.2*	-27.1%	3.0%	-2.4%
O=C(CCCCn1cnc2c(=S)nc[nH]c21)Nc1ccc(C(=O)O)c(O)c1	.	.	.	.	?	1.3%
Cc1ccc(CSc2nc3ccc(NC(=O)COc4ccccc4F)cc3s2)cc1	.	.	.	.	2.0%	.
CC(=O)c1c(NCCc2ccccc2)nc(=S)n(-c2ccccc2)c1C	8.9	-0.9%	-4.4	-7.8%	3.5%	-17.5%
